Source: PubChem (National Center for Advancing Translational Sciences (NCATS))
Only some compounds are listed: those with a hit (about 15% of all), similar ones and a draw of the others.
12-LOX inh: ALOX12 (human) lipoxygenase inhibition. purified 12hLO, xylenol orange hydroperoxide absorbance. Potency, µM (titrated, usually from 108 µM), actives largely listed as inhibitors. 580,000 compounds, 1.1% hits. AID 1671190
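Purified human 12hLO at 150 nM in 25 mM Hepes, 0.01% Triton X-100, pH 7.0, preincubated 15 min at room temperature with compound. Reaction started with 40 uM arachidonic acid, 30 min at room temperature. Hydroperoxide measured by Fe-xylenol orange, 573/405 nm absorbance ratio.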
TDP1 cell noCPT: qHTS for Inhibitors of human tyrosyl-DNA phosphodiesterase 1 (TDP1): qHTS in cells in absence of CPT | DT40 Tdp1-/- hTDP1 cells, no CPT, ATP luminescence, 48 h | Potency, µM (titrated, usually from 46.2 µM), most hits filed as inhibitors | 420,000 compounds, 15% hits | AID 686978, 2013; also: nearly all actives have a fitted effect of over 55% in size
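Luminescent ATP content (CellTiter-Glo) served as the growth readout. Knockout chicken DT40 cells expressing human TDP1 were exposed to compounds without camptothecin for a minimum 48 hr at 37 °C.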
VP16 counter: inhibits Gal4-VP16 luciferase reporter, ROR gamma counter-screen; Drosophila S2 Gal4-VP16 UAS-luciferase, luminescence, 20 h; Potency, µM (highest dose often 53.6 µM), usual class: inhibitors; 310,000 compounds, 3.5% hits; AID 2546;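 also: Gal4-VP16 expression switched on by copper sulfate through the metallothionein promoter; nearly all actives have a fitted effect of over 50% in size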
ELG1 DNA repair: ELG1-dependent DNA repair inhibition | 330,000 compounds, 2.3% hits | AID 504467 | Potency, µM (series often up to 46.1 µM), usual class: inhibitors | HEK293T ELG1-luciferase reporter, luminescence, 16 h; DNA damage induced by 5-fluorouridine; also: nearly all actives have a fitted effect of over 55% in size
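Quantitative HTS, concentration-response format. 2,000 cells/well co-treated with 5-fluorouridine and compound, 16 hr in 5% CO2 at 37 °C; ONE-Glo luminescence read after 30 min.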
RORg inh: ROR gamma (mouse) transcription inhibition | 310,000 compounds, 5.4% hits | P51450 | Potency, µM (top dose mostly 53.6 µM), usual class: inhibitors | Drosophila S2 Gal4-RORgamma UAS-luciferase reporter, 20 h; also: nearly all actives have a fitted effect of over 60% in size
Target sequence (P51450 whole entry, looked up, the tested form may be a part): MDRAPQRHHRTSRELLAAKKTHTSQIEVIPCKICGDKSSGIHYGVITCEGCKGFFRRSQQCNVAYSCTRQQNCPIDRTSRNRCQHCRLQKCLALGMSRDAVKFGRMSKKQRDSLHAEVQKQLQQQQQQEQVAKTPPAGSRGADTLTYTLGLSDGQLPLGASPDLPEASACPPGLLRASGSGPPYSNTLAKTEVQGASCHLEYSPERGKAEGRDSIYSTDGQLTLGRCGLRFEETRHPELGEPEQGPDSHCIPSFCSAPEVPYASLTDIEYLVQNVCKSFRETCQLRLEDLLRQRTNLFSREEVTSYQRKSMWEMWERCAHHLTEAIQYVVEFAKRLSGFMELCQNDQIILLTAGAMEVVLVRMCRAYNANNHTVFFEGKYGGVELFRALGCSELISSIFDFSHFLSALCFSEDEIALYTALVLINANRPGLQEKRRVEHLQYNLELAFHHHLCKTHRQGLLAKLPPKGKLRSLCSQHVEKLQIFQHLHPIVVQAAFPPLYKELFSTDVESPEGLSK
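Stable Schneider cell line, Gal4 DNA-binding domain fused to ROR gamma, UAS-luciferase. Cmpd 1 hr RT → CuSO4 700 uM final → 20 hr RT → luciferase reagent 10 min → luminescence.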
DT40 TDP1 CPT: DT40-hTDP1 cell growth loss with CPT; Potency, µM (titrated, usually from 46.2 µM), usual class: inhibitors; AID 686979; 420,000 compounds, 12% hits; chicken DT40 Tdp1-/-;hTDP1 cells + 20 nM CPT, ATP luminescence, 48 h; also: nearly all actives have a fitted effect of over 55% in size
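Chicken DT40 Tdp1-/- cells complemented with human TDP1, 400 cells/well, exposed to compounds plus 20 nM camptothecin for at least 48 h at 37 C; viability read as ATP content by CellTiter-Glo luminescence.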
A number is an active result; i = inactive; ? = inconclusive; nt = no result shown; [ ] = remark or other dose. Calls follow the shape of the dose curve; as a rule, active = well fitted curve in the direction sought with a large enough effect; inconclusive = small, poorly fitted or top-dose-only effect, or another doubt; inactive = no such curve, though single readings can be large; an effect the other way counts as inactive or inconclusive.

SMILES	12-LOX inh	TDP1 cell noCPT	VP16 counter	ELG1 DNA repair	RORg inh	DT40 TDP1 CPT
COc1ccc2[nH]cc(CCNC(=O)COc3ccc4ccc(=O)oc4c3)c2c1	i	21µM	i	i	i	?
Cc1ccc2c(=O)cc(C(=O)Nc3nnc(CC(C)C)s3)oc2c1	i	nt	nt	nt	nt	nt
O=C(Nc1nc2cc3c(cc2s1)OCCCO3)c1cc(Br)ccc1Cl	i	nt	nt	nt	nt	nt
Cc1ccc2nc(SCC3CCCCO3)[nH]c2c1 (centres undefined)	i	i	6.3µM	?	5.6µM	i
Cc1cccc2cc(CN(Cc3ccccc3)C(=O)c3cccc(F)c3)c(Cl)nc12	i	?	i	i	i	29µM
COc1ccnc(CS(=O)c2nc3cc(C(O)(F)F)ccc3[nH]2)c1OC (centres undefined)	i	?	i	?	i	i
Cc1ccc(C(=O)N2CCC3(CC2)NC(=O)N(c2ccccc2Cl)N3)cc1C	1.3µM	nt	nt	nt	nt	nt
CCN(CC)c1cc(C)c2cc(NC(=O)c3ccccc3OC)ccc2n1	i	16.4µM	?	?	?	?
CCc1c(C)sc(NC(=O)OC)c1C#N	25µM	nt	nt	nt	nt	nt
Cn1cnc2c1c(=O)n(Cc1ccccc1)c(=O)n2C	i	i	i	i	i	i
N#Cc1cc2c([nH]c1=S)CCCCCC2	16µM	i	16µM	i	7.1µM	i
COc1cccc(N2CCN(C(=O)c3oc4ccccc4c3NC(=O)Cc3ccc(OC)c(OC)c3)CC2)c1	i	?	i	16.4µM	i	16.4µM
CC(C)=CCC/C(C)=C/CC/C(C)=C/CC[C@]1(C)CCc2c(C)c(O)c(C)c(C)c2O1	i[12.5 µM]	nt	nt	nt	nt	nt
CCN1CCN(c2sc(S(C)(=O)=O)nc2S(=O)(=O)c2ccc(C)cc2)CC1	i	15µM	i	?	i	?
COc1cccc(Cn2c(C(C)n3c(C)nc4ccccc43)nc3ccccc32)c1 (centres undefined)	i	12µM	nt	nt	nt	?
COCCn1c(C)cc(C(=O)CN2C(=O)NC3(CCCCCC3)C2=O)c1C	?	i	nt	?	nt	i
CCOC(=O)c1ccc(-c2c(-c3ccc4c(c3)OCO4)noc2C)cc1F	i	?	i	i	i	16µM
CC(C)c1ccc(N2C(=S)N[C@H]3[C@@H](O)[C@H](O)C[C@@H](C(=O)N(C)Cc4ccccc4)[C@H]32)cc1	i	nt	nt	nt	nt	nt
Cc1ccc(C#N)c(N2CCCC(c3nccn3CC3CCC3)C2)n1 (centres undefined)	i	nt	nt	nt	nt	nt
Cc1ccccc1-c1csc(C(C)(O)c2cccnc2)n1 (centres undefined)	i	?	nt	nt	nt	?
CC(OC(=O)c1ccco1)C(=O)Nc1ccc(C(F)(F)F)cc1 (centres undefined)	i	25.9µM	nt	i	nt	10.3µM
C/C(=N\Nc1nc(C)cc(-c2ccccc2)n1)c1ccc(O)cc1	i	4.61µM	?	?	?	7.31µM
COc1cc(-c2ccnc3nc(CCC4CCCC4)nn23)cc(OC)c1OC	i	nt	nt	nt	nt	nt
COc1ccc(Cc2nc3ccc(C(=O)NC(C)Cc4ncccc4C)cc3o2)cc1OC (centres undefined)	i	?	i	?	?	18µM
Cc1cc(=O)oc2cc(OCC(=O)NCCC3CCN(Cc4ccccc4)CC3)ccc12	i	nt	nt	nt	nt	nt
SMILES	12-LOX inh	TDP1 cell noCPT	VP16 counter	ELG1 DNA repair	RORg inh	DT40 TDP1 CPT
CCOC(=O)Cn1c(C2CC(=O)N(Cc3ccccc3)C2)nc2ccccc21 (centres undefined)	i	nt	nt	nt	nt	nt
O=S(=O)(c1cccs1)N1CCOC(Cc2cccc(F)c2)C1 (centres undefined)	i	nt	nt	nt	nt	nt
CCN(c1ccccc1)S(=O)(=O)c1ccc(C(=O)Nc2nnc(-c3ccco3)o2)cc1	i	18µM	i	?	0.1µM	?
CCC[C@@H](CN[C@@H](CNC)C(C)C)NCCCCc1ccccc1	i	0.82µM	i	?	i	1.03µM
Cc1ccc(C(=O)N/C(=C\c2ccc(Cl)cc2)C(=O)NC2CCCCC2)cc1	i	18µM	nt	nt	nt	?
CCCc1cc(=O)n2nc(N3CCC(C(=O)Nc4c(F)c(F)c(F)c(F)c4F)CC3)sc2n1	i	i	i	i	i	i
Cn1c(N)c(C(=O)COC(=O)c2cc(C3CC3)nc3ccccc23)c(=O)n(C)c1=O	i	18.4µM	i	?	?	13µM
Cc1c(Cl)cccc1NC(=S)N1CCCN(Cc2ccc(F)cc2)C1	?	?	?	i	15.8µM	?
CN(C)c1ccc(CN(Cc2ccco2)C(=O)c2ccc(C(C)(C)C)cc2)cc1	i	21µM	nt	nt	nt	16µM
O=C(/C(=C(\O)c1ccccc1)c1nc2ccccc2[nH]1)c1ccccc1	i	?	?	i	7.94µM	i
CN1C(=O)C(Cl)(Cl)C(=O)c2ccccc21	nt	16.4µM	?	?	11.2µM	14.6µM
O=C(CCc1ncc(-c2ccccc2)o1)NCc1ccc(F)cc1	i	nt	nt	nt	nt	nt
Nc1nccnc1C(=O)NCCc1ccccc1C(F)(F)F	i	nt	nt	nt	nt	nt
CCN(c1ccccc1)S(=O)(=O)c1cc(C(=O)OCC(=O)c2c(N)n(C)c(=O)n(C)c2=O)ccc1C	i	23µM	nt	nt	nt	9.2µM
CSc1ccc(C(=O)C2CCCN(C(=O)CCc3c(C)nn(C)c3C)C2)cc1 (centres undefined)	i	8.2µM	nt	nt	nt	10µM
O=C(Nc1cc(Cl)cc(Cl)c1)N[C@@H]1CC[C@@H](CCNS(=O)(=O)c2cccc(F)c2)O[C@@H]1CO	?	16.4µM	nt	nt	nt	?
CCC1=Nc2cc(C(=O)N3CCC(C)CC3)ccc2Sc2ccc(C)cc21	i	16µM	nt	nt	nt	16µM
COc1ccc(-c2noc(CC3CCN(C(=O)Cc4ccc(OC)c(Cl)c4)CC3)n2)cc1	i	nt	nt	nt	nt	nt
Cc1ccc(NC(=O)c2nn(C)c(=O)c3ccccc23)cc1Cl	i	nt	nt	nt	nt	nt
O=C(O)C1(Cc2nc3ccccc3s2)CCCC1	i	nt	nt	nt	nt	nt
CCOC(=O)NC1CCCN(CC=C(C)C)C1 (centres undefined)	i	nt	nt	nt	nt	nt
O=C1NCCOCCCN(C(=O)Nc2ccccc2F)[C@H]2CCC[C@@H]12	i	nt	nt	nt	nt	nt
